# Test results reported in PubChem BioAssay (NCATS).
# Several values for one entry are separate records, joined by “and”; a condition that tells them apart may be missing. Identical values can stand only once. Records with an inconclusive call do not appear. Activity calls are given as the source filed them. Unless noted, calls come from the whole dose curve; as a rule, active = well fitted curve in the direction sought with a large enough effect; inconclusive = small, poorly fitted or top-dose-only effect, or another doubt; inactive = no such curve, though single readings can be large; an effect the other way counts as inactive or inconclusive.
# Assays:
# [1] = Primary qHTS for inhibitors of nuclear receptor binding SET domain protein 2 (NSD2) in an isogenic RCH-ACV NSD2 p.E1099K mutant (9B) (AID 1645876); note: nearly all actives have a fitted effect of over 70% in size; note: potency is the fitted concentration of half-maximal effect
# [2] = Primary qHTS for inhibitors of nuclear receptor binding SET domain protein 2 (NSD2) in an RCH-ACV wild type WT cells (2C) (AID 1645877); note: nearly all actives have a fitted effect of over 70% in size; note: potency is the fitted concentration of half-maximal effect
# [3] = biological target: Catechol O-methyltransferase (Homo sapiens) (UniProt P21964); experiment: Confirmatory Screen for Target Class Profiling of Small Molecule Inhibitors of Methyltransferases (AID 1745852; calls by dose curve; note: potency is the fitted concentration of half-maximal effect; for activity change, negative = inhibition: % is set by controls: 0 for no effect and ±100 for the full control effect); conditions: MTase-Glo luminescence, SAH detection, recombinant enzyme; measured here: COMT max response; stronger effect = lower value
# [4] = biological target: Guanidinoacetate N-methyltransferase (Homo sapiens) (UniProt Q14353); experiment: as above; conditions: activity change, negative = inhibition: at 57.3 µM (top of the series) unless noted
# [5] = biological target: Nicotinamide N-methyltransferase (Homo sapiens) (UniProt P40261); experiment: as above; conditions: MTase-Glo luminescence, SAH detection, recombinant enzyme; measured here: NNMT max response; stronger effect = lower value
# [6] = biological target: Phenylethanolamine N-methyltransferase (Homo sapiens) (UniProt P11086); experiment: as above; conditions: MTase-Glo luminescence, SAH detection, recombinant enzyme; measured here: PNMT max response; stronger effect = lower value
# [7] = Viability counterscreen for antagonist of constitutive androstane receptor (CAR) against the NCATS DSHEA and TCM libraries (AID 1794837);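 note: compound exposure lasted 24 h before viability reading; 0% is about no effect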
# Summary of the method: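 Cell viability, CellTiter-Fluor, Ex/Em 405/540 nm, 1 h at 37C. HepG2-CYP2B6-hCAR, 2,500 cells/well; cpds + CITCO 48 uM final (antagonist mode), 24 h, 37C/5% CO2.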
# [8] = Viability counterscreen for agonist of constitutive androstane receptor (CAR) against the NCATS DSHEA and TCM libraries (AID 1794838); note: 0% is about no effect
# Summary of the method: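 Viability by CellTiter-Fluor fluorescence, 405/540 nm, after 1 h at 37C. HepG2-CYP2B6-hCAR cells were exposed 24 h to test substances in presence of 0.75 uM PK11195 (final).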
# [9] = biological target: Nuclear receptor subfamily 1 group I member 3 (Homo sapiens) (UniProt Q14994); experiment: Primary qHTS for agonist of constitutive androstane receptor (CAR) against the NCATS DSHEA and TCM libraries (AID 1794839);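 note: HepG2 cells expressing human CAR with a CYP2B6 reporter plus PK11195 antagonist; 0% is about no effect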
# Summary of the method: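 Luminescence from ONE-Glo luciferase was the agonist read-out in HepG2-CYP2B6-hCAR cells exposed 24 h to test substances. Wells also held the CAR antagonist PK11195 at 0.75 µM final. Viability was by CellTiter-Fluor fluorescence.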
# [10] = HepG2 viability counterscreen (readout 2: ATP content) against the NCATS DSHEA and TCM libraries (AID 1794840); note: 0% is about no effect
# Summary of the method: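 1,000 HepG2 cells/well, 4 h attach; compounds ~24 h, 37C/5% CO2. Readout 1: GF-AFC 25 uM final, 30 min, fluorescence 380/510 nm. Readout 2: CellTiter-Glo, 30 min RT, luminescence.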
# [11] = NCATS anti-infectives library activity on HEK293 viability as a counter-qHTS vs the C. elegans viability qHTS (AID 1745854);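 note: HEK293 cells exposed to compounds for 24 hr before the viability read; % is set by controls: 0 for no effect and ±100 for the full control effect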
# Summary of the method: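 Counter-screen for cytotoxicity: HEK293, 24 hr, 37C, compounds up to 41.7 uM final (a dilution series, 1:5). Readout CellTiter-Glo luminescence, 10 min RT. Digitonin control, 83.3 uM final.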
# [12] = biological target: Rap guanine nucleotide exchange factor 3 (Homo sapiens) (UniProt O95398); experiment: Confirmatory qHTS for agonist of cAMP-regulated guanine nucleotide exchange factor 3 (EPAC1) (AID 1645881);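 note: EPAC1 catalysed release of BODIPY-GDP from Rap1B seen as fluorescence loss; 100% = effect of cAMP agonist control; nearly all actives have a fitted effect of over 75% in size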
# [13] = biological target: Rap guanine nucleotide exchange factor 4 (Homo sapiens) (UniProt Q8WZA2); experiment: Confirmatory qHTS for agonist of cAMP-regulated guanine nucleotide exchange factor 4 (EPAC2) (AID 1645884);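 note: nucleotide exchange releases bodipy-GDP from Rap1 and this lowers its fluorescence; % is set by controls: 0 for no effect and ±100 for the full control effect; nearly all actives have a fitted effect of over 65% in size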
# [14] = biological target: Rap guanine nucleotide exchange factor 4 (Homo sapiens) (UniProt Q8WZA2); experiment: Confirmatory qHTS for antagonist of cAMP-regulated guanine nucleotide exchange factor 4 (EPAC2) (AID 1645885); note: nearly all actives have a fitted effect of over 25% in size
# [15] = biological target: Rap guanine nucleotide exchange factor 3 (Homo sapiens) (UniProt O95398); experiment: Counterscreen qHTS for antagonist of cAMP-regulated guanine nucleotide exchange factor 3 (EPAC1) (AID 1645888);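 note: fluorescence loss as bound BODIPY-GDP is released from Rap1B; % of control where 0% means no effect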
# Summary of the method: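 Rap1B–BODIPY-GDP (250 nM) with 50 uM GDP; compounds pin-transferred to 9.74 nM–152 uM final (activator) or from 7.32 nM upwards (inhibitor). Fluorescence Ex/Em 480/540 nm read at 5 and 30 min, then after adding cAMP or buffer, at room temperature.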
# Catechol O-methyltransferase (Homo sapiens), sequence (P21964 whole entry, looked up): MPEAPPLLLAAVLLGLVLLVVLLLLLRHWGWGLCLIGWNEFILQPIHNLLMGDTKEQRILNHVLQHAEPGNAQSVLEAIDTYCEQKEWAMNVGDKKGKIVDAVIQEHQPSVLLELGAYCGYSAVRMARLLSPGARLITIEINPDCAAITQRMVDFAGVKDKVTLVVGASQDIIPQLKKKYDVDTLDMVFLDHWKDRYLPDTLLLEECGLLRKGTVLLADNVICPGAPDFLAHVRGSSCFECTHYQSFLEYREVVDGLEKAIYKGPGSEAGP
# Nicotinamide N-methyltransferase (Homo sapiens), sequence (P40261 whole entry, looked up): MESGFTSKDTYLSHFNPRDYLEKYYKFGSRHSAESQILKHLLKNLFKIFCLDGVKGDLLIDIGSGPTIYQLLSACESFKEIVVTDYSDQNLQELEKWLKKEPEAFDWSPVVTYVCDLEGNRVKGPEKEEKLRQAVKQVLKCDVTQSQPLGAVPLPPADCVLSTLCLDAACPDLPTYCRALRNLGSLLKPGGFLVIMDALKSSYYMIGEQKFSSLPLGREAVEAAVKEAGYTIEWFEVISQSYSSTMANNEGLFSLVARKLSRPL
# Phenylethanolamine N-methyltransferase (Homo sapiens), sequence (P11086 whole entry, looked up): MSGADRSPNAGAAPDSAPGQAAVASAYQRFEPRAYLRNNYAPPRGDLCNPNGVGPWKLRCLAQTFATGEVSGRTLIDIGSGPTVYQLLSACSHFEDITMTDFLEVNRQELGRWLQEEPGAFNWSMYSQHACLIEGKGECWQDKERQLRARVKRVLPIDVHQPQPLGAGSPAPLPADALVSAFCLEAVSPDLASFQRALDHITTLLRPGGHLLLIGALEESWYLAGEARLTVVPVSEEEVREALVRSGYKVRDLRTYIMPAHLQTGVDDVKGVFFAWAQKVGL
# Rap guanine nucleotide exchange factor 3 (Homo sapiens), sequence (O95398 whole entry, looked up): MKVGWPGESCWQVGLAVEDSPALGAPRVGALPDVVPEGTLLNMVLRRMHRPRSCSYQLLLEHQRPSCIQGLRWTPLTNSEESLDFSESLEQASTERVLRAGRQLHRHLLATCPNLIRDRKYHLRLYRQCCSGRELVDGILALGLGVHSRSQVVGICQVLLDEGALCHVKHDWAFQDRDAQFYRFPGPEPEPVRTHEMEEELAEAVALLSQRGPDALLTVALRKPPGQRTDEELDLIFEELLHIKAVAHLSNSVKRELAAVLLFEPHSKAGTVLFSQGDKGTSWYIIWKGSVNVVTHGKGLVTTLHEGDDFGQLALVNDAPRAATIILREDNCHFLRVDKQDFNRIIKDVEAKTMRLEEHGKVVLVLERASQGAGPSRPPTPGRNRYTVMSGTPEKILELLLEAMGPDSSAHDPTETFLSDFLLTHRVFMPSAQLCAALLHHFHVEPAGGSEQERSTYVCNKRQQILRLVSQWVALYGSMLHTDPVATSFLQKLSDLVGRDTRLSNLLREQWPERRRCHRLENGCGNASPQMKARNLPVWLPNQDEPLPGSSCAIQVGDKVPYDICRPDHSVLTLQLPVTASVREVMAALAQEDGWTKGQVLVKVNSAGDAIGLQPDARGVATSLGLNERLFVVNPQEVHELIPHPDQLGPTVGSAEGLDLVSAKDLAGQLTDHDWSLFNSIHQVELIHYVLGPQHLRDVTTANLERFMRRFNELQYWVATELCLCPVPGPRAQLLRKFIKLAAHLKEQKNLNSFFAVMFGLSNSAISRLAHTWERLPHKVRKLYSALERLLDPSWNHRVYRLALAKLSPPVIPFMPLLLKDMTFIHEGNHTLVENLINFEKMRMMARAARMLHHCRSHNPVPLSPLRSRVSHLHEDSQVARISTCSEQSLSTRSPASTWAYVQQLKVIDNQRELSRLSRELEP
# Rap guanine nucleotide exchange factor 4 (Homo sapiens), sequence (Q8WZA2 whole entry, looked up): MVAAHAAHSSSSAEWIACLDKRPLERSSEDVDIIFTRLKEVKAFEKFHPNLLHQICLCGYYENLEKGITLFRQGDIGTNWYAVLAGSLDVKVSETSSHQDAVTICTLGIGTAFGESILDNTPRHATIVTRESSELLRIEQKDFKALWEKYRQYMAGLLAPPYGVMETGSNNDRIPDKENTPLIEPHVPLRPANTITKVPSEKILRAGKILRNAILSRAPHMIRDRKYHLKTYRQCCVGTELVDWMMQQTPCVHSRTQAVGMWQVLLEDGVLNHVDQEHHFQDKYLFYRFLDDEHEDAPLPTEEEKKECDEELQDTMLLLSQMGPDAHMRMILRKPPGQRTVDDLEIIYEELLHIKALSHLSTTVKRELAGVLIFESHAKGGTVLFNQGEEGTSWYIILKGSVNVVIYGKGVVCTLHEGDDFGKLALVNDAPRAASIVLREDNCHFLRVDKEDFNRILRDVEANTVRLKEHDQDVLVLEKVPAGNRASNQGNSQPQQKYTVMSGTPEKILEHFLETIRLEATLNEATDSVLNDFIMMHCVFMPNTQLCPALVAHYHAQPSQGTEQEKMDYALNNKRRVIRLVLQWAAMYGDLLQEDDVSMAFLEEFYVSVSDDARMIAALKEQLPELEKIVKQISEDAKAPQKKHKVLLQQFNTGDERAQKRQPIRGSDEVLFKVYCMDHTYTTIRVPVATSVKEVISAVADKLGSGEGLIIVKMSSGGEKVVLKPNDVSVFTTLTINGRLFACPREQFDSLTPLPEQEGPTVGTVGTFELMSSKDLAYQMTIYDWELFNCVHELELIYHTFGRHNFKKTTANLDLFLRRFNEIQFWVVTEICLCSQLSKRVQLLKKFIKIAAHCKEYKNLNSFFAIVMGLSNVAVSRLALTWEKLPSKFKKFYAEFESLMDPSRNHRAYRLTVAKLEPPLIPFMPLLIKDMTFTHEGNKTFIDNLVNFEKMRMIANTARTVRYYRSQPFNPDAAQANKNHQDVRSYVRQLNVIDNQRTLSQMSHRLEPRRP
# Nuclear receptor subfamily 1 group I member 3 (Homo sapiens), sequence (Q14994 whole entry, looked up): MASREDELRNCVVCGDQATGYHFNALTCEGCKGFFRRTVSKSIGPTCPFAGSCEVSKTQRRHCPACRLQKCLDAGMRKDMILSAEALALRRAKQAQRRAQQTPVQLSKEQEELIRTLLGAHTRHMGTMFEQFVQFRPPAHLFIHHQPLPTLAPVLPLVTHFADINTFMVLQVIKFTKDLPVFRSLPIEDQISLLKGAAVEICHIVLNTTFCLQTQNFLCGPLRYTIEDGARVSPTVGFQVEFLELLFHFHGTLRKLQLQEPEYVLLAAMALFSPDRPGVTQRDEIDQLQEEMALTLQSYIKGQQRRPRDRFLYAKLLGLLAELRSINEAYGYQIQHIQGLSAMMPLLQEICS
compound,measurement,setting,value
CC(CCC1C(C(=O)O)=CC(=O)CC1(C)C)O[C@@H]1O[C@H](CO)[C@@H](O)[C@H](O)[C@H]1O (some centres undefined),Potency,[1],inactive
same,Potency,[2],inactive
same,activity,[3],-82.7%
same,"activity change, negative = inhibition",[4],-6.33%
same,activity,[5],-5.15%
same,activity,[6],-4.16%
COC(=O)CC[C@@H](C)[C@H]1CC[C@H]2[C@@H]3CC(=O)[C@H]4C[C@H](OC(C)=O)CC[C@]4(C)[C@H]3CC[C@]12C,Potency,[1],inactive
same,Potency,[2],inactive
CCN(c1cc(C#CCN2CCOCC2)cc(C(=O)NCc2c(C)cc(C)[nH]c2=O)c1C)C1CCC(N(C)CCOC)CC1 (centres undefined),Potency,[1],inactive
same,Potency,[2],inactive
same,activity,[3],15%
same,"activity change, negative = inhibition",[4],3.71%
same,activity,[5],-20.4%
same,activity,[6],4.61%
CC(=O)OC[C@]12[C@H](OC(C)=O)C(=O)[C@@H]3[C@@H](OC(C)=O)[C@@]14O[C@@]3(C)COC(=O)c1cccnc1[C@@H](C)[C@H](C)C(=O)O[C@@H]([C@H](OC(C)=O)[C@@H]2OC(C)=O)[C@]4(C)O,Potency,[1],inactive
same,Potency,[2],inactive
C=C1C(=O)O[C@H]2[C@H]1[C@@H](OC(=O)C(C)CO)C[C@@]1(C)[C@H](O)CCC(=O)[C@H]21 (some centres undefined),Potency,[1],inactive
same,Potency,[2],inactive
C[C@@H]1CC[C@H]2C(C)(C)[C@H](O)[C@H](O)C[C@]2(C)[C@@]12Cc1c(O)cc3c(c1O2)CNC3=O,Potency,[1],inactive
same,Potency,[2],inactive
CC(C)(O)C1CC=C(C(=O)OCC2OC(Oc3c(O)cc(C(=O)O)cc3O)C(O)C(O)C2O)CC1 (centres undefined),Potency,[1],inactive
same,Potency,[2],inactive
same,activity,[3],-71.8%
same,"activity change, negative = inhibition",[4],-3.66% [at 29.8 µM]
same,activity,[5],-2.85%
same,activity,[6],-2.18%
C=C1C(O[C@@H]2O[C@H](CO)[C@@H](O)[C@H](O)[C@@H]2O)CC2C(C)(C)C(O)CCC2(C)C1CC/C(C)=C\CO (some centres undefined),Potency,[1],inactive
same,Potency,[2],inactive
same,activity,[3],-63.2%
same,"activity change, negative = inhibition",[4],0% [at 29.8 µM]
same,activity,[5],3.48%
same,activity,[6],0.548%
CC1CC(O)C2(C)C(C(=O)O)=CCCC2C1(C)CCc1ccoc1 (centres undefined),Potency,[1],inactive
same,Potency,[2],inactive
same,activity,[3],-89.3%
same,"activity change, negative = inhibition",[4],2.37%
same,activity,[5],2.05%
same,activity,[6],2.03%
COc1cc(/C=C/C(=O)O[C@H]2[C@H](OC(=O)/C=C/c3cc(OC)c(O)c(OC)c3)O[C@H](CO[C@@H]3O[C@H](CO)[C@@H](O)[C@H](O)[C@H]3O)[C@@H](O)[C@@H]2O)ccc1O,Potency,[1],inactive
same,Potency,[2],inactive
same,activity,[3],-52.5%
same,"activity change, negative = inhibition",[4],0.645% [at 19.1 µM]
same,activity,[5],-4.49%
same,activity,[6],-4.24%
C[C@H]1[C@H](C)CC[C@]2(C(=O)O)CC[C@]3(C)C(=CC[C@@H]4[C@@]5(C)C[C@@H](O)[C@H](O)[C@@](C)(CO)[C@@H]5CC[C@]43C)[C@H]12,Potency,[1],inactive
same,Potency,[2],inactive
same,outcome,[7],inactive
same,outcome,[8],inactive
same,outcome,[9],inactive
same,outcome,[10],inactive
O=C(O)c1cc(O)c2cccc(O)c2c1O[C@@H]1O[C@H](CO)[C@@H](O)[C@H](O)[C@H]1O,Potency,[1],inactive
same,activity,[3],-4.06%
same,Potency,[4],29.8 µM (active)
same,activity,[5],-68.8%
same,activity,[6],-8.77%
CC(=O)O[C@@H]1[C@H]2[C@@H](OC(=O)c3ccccc3)[C@@H](C)C[C@]2(O)[C@H](OC(C)=O)[C@@]2(C)[C@@H]3CC(C)(C)C(=O)[C@]3(OC(C)=O)C[C@@]12C,Potency,[2],inactive
CC(C)C(=O)OCC(=O)[C@@]12O[C@H](C3CCCCC3)O[C@@H]1C[C@H]1[C@@H]3CCC4=CC(=O)C=C[C@]4(C)[C@H]3[C@@H](O)C[C@@]12C,Potency,[2],0.0209 µM (active)
OC[C@H]1O[C@@H](Oc2cc(O)cc(-c3cc4ccc(O)cc4o3)c2)[C@H](O)[C@@H](O)[C@@H]1O,Potency,[2],inactive
O=C(O[C@@H]1O[C@H](CO)[C@@H](O)[C@H](O)[C@H]1O)c1c(O)cc(O)cc1/C=C/c1ccccc1,Potency,[2],inactive
same,activity,[3],-66.4%
same,"activity change, negative = inhibition",[4],2.61% [at 29.8 µM]
same,activity,[5],-2.64%
same,activity,[6],-9.3%
O=C(O)C[C@H](O)C[C@H](O)/C=C/c1c(C2CC2)nc2ccccc2c1-c1ccc(F)cc1,Potency,[1],1.83 µM (active) and 1.18 µM (active)
same,Potency,[2],1.83 µM (active) and 934 nM (active)
same,outcome,[11],inactive
CC(C)(O)CNc1nc(Nc2ccnc(C(F)(F)F)c2)nc(-c2cccc(C(F)(F)F)n2)n1,Potency,[1],20.9 µM (active)
same,Potency,[2],20.9 µM (active)
same,outcome,[11],inactive
OC[C@H]1O[C@@H](Oc2ccc3c(c2)OC[C@H]2c4cc5c(cc4O[C@@H]32)OCO5)[C@H](O)[C@@H](O)[C@@H]1O,Potency,[2],7.96 µM (active)
CC(C)(C)NC(=O)[C@@H]1C[C@@H]2CCCC[C@@H]2CN1C[C@@H](O)[C@H](Cc1ccccc1)NC(=O)[C@H](CC(N)=O)NC(=O)c1ccc2ccccc2n1,outcome,[12],inactive
same,outcome,[13],inactive
same,Potency,[14],inactive
same,outcome,[15],inactive
